# Data reported in PubChem BioAssay (NCI).
# “And” between values parts separate entries of the source, which are not always exact repeats. Equal entries are not always repeated. The panel holds about 83,000 compounds, 20% with a hit somewhere; the sample as a whole holds those more often.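 Interpretation: 100, growth as untreated; towards 0, rising growth inhibition; 0, no net growth; 0 to -100, cell death. Compounds scoring below 10 were considered active.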 Unmarked numbers belong to inactive results. The source made the active and inactive calls.
# System: MDA-MB-468 breast
# Assay: NCI-60 one-dose screen, 48 h (100 = growth as untreated, 0 = no growth, -100 = all killed)
# Settings: 10 µM unless noted
row,SMILES,growth
1,CCOC(=O)C1OC1(c1ccccc1)c1ccccc1 (stereo not given),104%
2,CCCNS(=O)(=O)c1ccc(Cl)cc1,102%
3,CCOC(=O)c1c(NC(=O)C2CCCCC2C(=O)O)sc2c1CCCC2 (stereo not given),103%
4,O=Nc1c(-c2c(O)[nH]c3cc(Br)ccc23)[nH]c2ccccc12,-34.2% (active)
5,CC1CCN(C(=S)SCC(=O)NC(=O)c2ccccc2)CC1,119%
6,O=C1c2cccnc2C(=O)c2c1c(C(=O)OCCc1ccccn1)c1ccccn21,-23% (active)
7,CCOC(=O)c1nnn(Cc2cc(=O)oc3c2ccc2ccccc23)c1C,103%
8,O=[N+]([O-])c1ccc(Oc2cccnc2)c([N+](=O)[O-])c1,21.6%
9,CCN1CCN(c2ccc(NC(=O)Nc3ccc4c(ccn4-c4ccnc(C(=O)NC)c4)c3)cc2C(F)(F)F)CC1,65.9%
10,CCOC(=O)c1cc(C(=O)c2ccc(OC)c(OC)c2)n2c1ccc1ccc3cccnc3c12,38.5%
11,COc1cc(C2=N/C(=C\c3cc4ccccc4nc3Oc3ccccc3)C(=O)N2C(=N)N)cc(OC)c1OC,67.9%
12,C/C(=N\O)C1(O)CCCCC1,-9.98% (active)
13,COc1ccc2c(c1)OC13Oc4cc(OC)ccc4C=C1CCCCC3=C2,95.6%
14,O=C(Nc1ccc(I)cc1)c1cc([N+](=O)[O-])ccc1O,9.76% (active)
15,CC1(C)[C@@H](O)CC[C@]2(C)[C@H]3CC[C@@H]4[C@H]5[C@H](C(=O)/C=C\c6ccncc6)CC[C@]5(O)CC[C@@]4(C)[C@]3(C)CC[C@@H]12,17.5%
16,O=C(O)CCCl,94.6%
17,c1ccc2cc(C[n+]3ccn(CCCCCCCCCCCCn4cc[n+](Cc5ccc6ccccc6c5)c4)c3)ccc2c1,-81.7% (active)
18,S=c1[nH]c2cc(Cl)ccc2s1,108%
19,CCN1C(=O)N(CC)C2C1NC(=S)N2/N=C/C=C/c1cccs1 (stereo not given),7.59% (active)
20,CCCCCCCCCCCC(=O)OC(C)C(=O)Nc1ccccc1 (stereo not given),111%

row,SMILES,growth
1,O=C(Nc1nc(-c2ccc(Cl)cc2)cs1)c1cc(-c2ccc(Br)cc2)nc2ccc(Cl)cc12,98.7%
2,Cc1cc(/C=C\c2ccc3ccccc3[n+]2C)c(O)c2ncccc12,-27% (active)
3,COc1cc2oc(-c3cccc(NC(=O)[C@@H](N)C(C)C)c3)cc(=O)c2c(OC)c1OC,99.5%
4,CC/C=C\C/C=C/C=C1/C(=O)C=C[C@@H]1C/C=C\CCCC(=O)OC,19.8%
5,COc1ccc([N+](=O)[O-])c(/C=C/C(=O)c2ccccn2)c1,74.4%
6,CCN(CC)CCNc1ccc(C)c2sc3ccccc3c(=O)c12 (tested in a mixture with another compound),11.8% and 16.9%
7,COc1ccc(-c2nnc(SCC(=O)Nc3ccc(C(=O)/C=C/c4ccc(OC)c(OC)c4)cc3)o2)cc1,88.7%
8,COc1c(NC[C@H]2OC(O)[C@H](O)[C@@H](O)[C@@H]2O)c(=O)c1=O (stereo not given in full),94.1%
9,CC(C)(C)CC(C)(C)N(CSc1ccc(Cl)cc1)CSc1ccc(Cl)cc1,63.7%
10,CCC(C)NC(=O)c1ccccc1C (stereo not given),86.7%
11,O=C(Nc1ccc(-c2nc(-c3cccc(OCCN4CCOCC4)c3)c(-c3ccnc(Br)c3)[nH]2)cc1)c1ccccc1,-6.35% (active)
12,Cc1ccc2nc(NC(=O)CSc3nc(-c4ccccc4)c(C#N)c(=O)n3Cc3ccccc3)sc2c1,102%
13,COc1cc(/C=C/C(=O)c2ccc(-n3cc(CN4CCN(c5cc6c(cc5F)c(=O)c(C(=O)O)cn6C5CC5)CC4)nn3)cc2)ccc1O,64.8%
14,CC[C@H](Nc1nc(C)nc(N)c1C#N)c1nc2cccc(NCc3ccc(C(=O)NO)cc3)c2c(=O)n1-c1ccccc1,-37.1% (active)
15,Oc1[nH]c2ccc(Cl)cc2c1/C=c1/ccc2c(c1)N=C(c1cccs1)N=2,55.2%
16,CCN(CC)CCCC(Nc1c2ccc(Cl)cc2nc2ccc(OC)cc12)c1ccc(F)cc1 (stereo not given),90.5%
17,O=Cc1ccc(Cl)c(Cl)c1,119%
18,Cc1ccc(-c2c(-c3ccccc3)c(=O)oc3ccc(C)cc23)cc1,97.3%
19,Cc1cc(C)c(CC(=O)O)c(C)c1,111%
20,COc1ccc(/C=C2\N=C3SC=C(N)N3C2=O)cc1,-31.9% (active)
